Here are results for one sequence from publication PMC7862700, “An all-to-all approach to the identification of sequence-specific readers for epigenetic DNA modifications on cytosine”.

Common to all, as to assay: DAPPL (digital affinity profiling via proximity ligation, sequencing); 10 mM Tris-HCl pH 7.5, 50 mM NaCl, 1 mM DTT, 4% glycerol, room temperature, 30 min; GST-TFs on glutathione beads, 16-mer random dsDNA library, 0.1% formaldehyde crosslink after washing; high values mean tight binding
The target of assay [1] is T1, FLI1 (Homo sapiens, UniProt Q01543 1-452).
T1 sequence: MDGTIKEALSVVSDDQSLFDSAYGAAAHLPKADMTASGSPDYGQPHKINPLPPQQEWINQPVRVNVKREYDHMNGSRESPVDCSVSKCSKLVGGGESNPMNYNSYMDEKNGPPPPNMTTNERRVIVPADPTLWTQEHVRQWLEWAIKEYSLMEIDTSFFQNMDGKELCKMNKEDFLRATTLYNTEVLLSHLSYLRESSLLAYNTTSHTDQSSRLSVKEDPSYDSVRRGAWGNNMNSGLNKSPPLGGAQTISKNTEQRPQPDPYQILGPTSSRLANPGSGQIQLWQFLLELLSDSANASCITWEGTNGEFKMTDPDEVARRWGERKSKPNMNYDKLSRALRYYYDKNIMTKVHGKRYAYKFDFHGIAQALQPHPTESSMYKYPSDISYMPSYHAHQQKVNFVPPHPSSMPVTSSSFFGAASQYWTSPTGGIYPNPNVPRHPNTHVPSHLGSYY
To be noted: protein: recombinant; tags: N-terminal GST; dsDNA, one strand shown. The procedure, abridged: (§1)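 Beads coated with glutathione captured GST-fused human transcription factors that had been expressed in yeast, and the factors were then given DNA barcodes and pooled with a tag-only sample. The pools were incubated with 200 nmole of a random double-stranded 16-mer DNA library in Tris/NaCl/DTT/glycerol buffer for 30 min at room temperature, washed, crosslinked with 0.1% formaldehyde and proximity-ligated with BsaI/T4 ligase at 37 °C for 1 h. PCR amplification and Illumina NextSeq500 sequencing came last. Binding signal is each hexamer's read frequency for a factor divided by its frequency for the tag-only sample.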

For assay [2], the target named is T2, ELK1 (Homo sapiens, UniProt P19419 1-428).
T2 sequence: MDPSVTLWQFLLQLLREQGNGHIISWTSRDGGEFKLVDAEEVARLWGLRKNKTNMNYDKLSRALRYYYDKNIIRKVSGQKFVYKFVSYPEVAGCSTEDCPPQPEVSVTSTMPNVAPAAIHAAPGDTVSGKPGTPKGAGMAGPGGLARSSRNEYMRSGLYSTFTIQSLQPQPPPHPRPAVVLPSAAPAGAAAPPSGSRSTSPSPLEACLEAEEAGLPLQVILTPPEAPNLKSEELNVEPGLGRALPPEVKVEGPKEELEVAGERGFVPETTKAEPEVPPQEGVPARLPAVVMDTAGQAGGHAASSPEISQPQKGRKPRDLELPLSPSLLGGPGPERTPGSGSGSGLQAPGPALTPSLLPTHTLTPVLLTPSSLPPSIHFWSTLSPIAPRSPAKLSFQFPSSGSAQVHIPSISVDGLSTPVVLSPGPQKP
Conditions: protein: recombinant; tags: N-terminal GST; dsDNA, one strand shown. The procedure, abridged:
as §1

For assay [3], the target named is T3, GABPA (Homo sapiens, UniProt Q06546 1-454).
T3 sequence: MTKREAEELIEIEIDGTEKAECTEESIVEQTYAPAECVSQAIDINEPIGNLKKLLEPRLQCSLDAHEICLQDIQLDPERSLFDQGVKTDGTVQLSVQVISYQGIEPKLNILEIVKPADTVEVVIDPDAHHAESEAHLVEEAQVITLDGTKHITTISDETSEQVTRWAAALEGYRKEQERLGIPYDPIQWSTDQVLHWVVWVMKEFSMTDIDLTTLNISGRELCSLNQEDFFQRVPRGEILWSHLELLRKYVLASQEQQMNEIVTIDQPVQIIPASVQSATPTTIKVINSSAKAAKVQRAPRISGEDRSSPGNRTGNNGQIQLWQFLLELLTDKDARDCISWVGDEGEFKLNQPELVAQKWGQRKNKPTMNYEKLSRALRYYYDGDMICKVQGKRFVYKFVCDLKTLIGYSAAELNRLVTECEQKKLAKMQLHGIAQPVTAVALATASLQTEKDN
To be noted: protein: recombinant; tags: N-terminal GST; dsDNA, one strand shown. The procedure, abridged:
as §1

Assay [4] addresses T4, ERG (Homo sapiens, UniProt P11308 1-479).
T4 sequence: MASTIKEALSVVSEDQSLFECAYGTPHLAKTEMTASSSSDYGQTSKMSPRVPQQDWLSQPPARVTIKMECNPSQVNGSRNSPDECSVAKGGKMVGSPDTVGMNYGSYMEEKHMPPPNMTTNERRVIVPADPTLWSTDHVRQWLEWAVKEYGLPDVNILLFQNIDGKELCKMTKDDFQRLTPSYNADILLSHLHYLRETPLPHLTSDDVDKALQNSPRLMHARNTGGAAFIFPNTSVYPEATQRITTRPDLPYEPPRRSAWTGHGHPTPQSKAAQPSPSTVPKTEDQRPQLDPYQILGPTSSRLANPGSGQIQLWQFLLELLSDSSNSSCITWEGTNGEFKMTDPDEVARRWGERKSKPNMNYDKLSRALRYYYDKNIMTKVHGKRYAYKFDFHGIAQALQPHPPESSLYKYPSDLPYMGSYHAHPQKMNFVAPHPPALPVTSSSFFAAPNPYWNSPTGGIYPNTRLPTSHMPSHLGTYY
Conditions: protein: recombinant; tags: N-terminal GST; dsDNA, one strand shown. The procedure, abridged: as §1

Assay [5] deals with ELF1 (Homo sapiens, UniProt P32519 1-619). To be noted: protein: recombinant; tags: N-terminal GST; dsDNA, one strand shown. The procedure, abridged: as §1
Assay [6] deals with T5, EHF (Homo sapiens, UniProt Q9NZC4 1-300).
T5 sequence: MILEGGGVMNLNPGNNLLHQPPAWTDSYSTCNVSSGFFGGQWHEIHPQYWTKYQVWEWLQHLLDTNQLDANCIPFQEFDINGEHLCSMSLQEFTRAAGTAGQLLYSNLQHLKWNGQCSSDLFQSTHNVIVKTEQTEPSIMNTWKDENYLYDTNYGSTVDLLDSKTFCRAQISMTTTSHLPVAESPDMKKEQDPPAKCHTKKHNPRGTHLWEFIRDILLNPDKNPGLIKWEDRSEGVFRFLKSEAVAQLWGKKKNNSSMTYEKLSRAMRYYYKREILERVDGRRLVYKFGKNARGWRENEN
Conditions: protein: recombinant; tags: N-terminal GST; dsDNA, one strand shown. The procedure, abridged: as §1

Assay [7] deals with SPI1 (Homo sapiens, UniProt P17947 1-270). Conditions: protein: recombinant; tags: N-terminal GST; dsDNA, one strand shown. The procedure, abridged: as §1
In assay [8] the target is SPIB (Homo sapiens, UniProt Q01892 1-262). Conditions: protein: recombinant; tags: N-terminal GST; dsDNA, one strand shown. The procedure, abridged:
as §1

Assay [9] addresses T6, ELK3 (Homo sapiens, UniProt P41970 1-407).
T6 sequence: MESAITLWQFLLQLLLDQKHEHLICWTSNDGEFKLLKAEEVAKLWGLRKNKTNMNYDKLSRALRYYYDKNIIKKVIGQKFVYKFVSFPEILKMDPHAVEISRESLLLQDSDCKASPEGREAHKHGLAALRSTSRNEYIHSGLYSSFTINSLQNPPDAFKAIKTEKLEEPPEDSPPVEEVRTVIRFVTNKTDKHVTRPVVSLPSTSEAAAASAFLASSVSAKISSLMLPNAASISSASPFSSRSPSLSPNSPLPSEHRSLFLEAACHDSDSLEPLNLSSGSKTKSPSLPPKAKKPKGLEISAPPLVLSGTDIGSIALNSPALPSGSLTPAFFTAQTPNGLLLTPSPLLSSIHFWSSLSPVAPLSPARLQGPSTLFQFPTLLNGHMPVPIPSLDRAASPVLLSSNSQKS
Conditions: protein: recombinant; tags: N-terminal GST; dsDNA, one strand shown. The procedure, abridged: as §1

Assay [10] deals with T7, FEV (Homo sapiens, UniProt Q99581 1-238).
T7 sequence: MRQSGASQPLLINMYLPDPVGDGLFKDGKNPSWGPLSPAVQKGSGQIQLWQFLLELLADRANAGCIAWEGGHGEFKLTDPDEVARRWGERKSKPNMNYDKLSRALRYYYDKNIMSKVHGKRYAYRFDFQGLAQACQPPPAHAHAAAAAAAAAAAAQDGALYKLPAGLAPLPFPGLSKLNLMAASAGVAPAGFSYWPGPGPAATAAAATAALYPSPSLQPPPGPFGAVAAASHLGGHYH
Conditions: protein: recombinant; tags: N-terminal GST; dsDNA, one strand shown. The procedure, abridged:
as §1

Assay [11] deals with ETV5 (Homo sapiens, UniProt P41161 1-510). Conditions: protein: recombinant; tags: N-terminal GST; dsDNA, one strand shown. The procedure, abridged: as §1
Assay [12] concerns the target HSF1 (Homo sapiens, UniProt Q00613 1-529). Conditions: protein: recombinant; tags: N-terminal GST; chain copies: 3; dsDNA, one strand shown. The procedure, abridged:
as §1

The target in assay [13] is T8, SPIC (Homo sapiens, UniProt Q8N5J4 1-248).
T8 sequence: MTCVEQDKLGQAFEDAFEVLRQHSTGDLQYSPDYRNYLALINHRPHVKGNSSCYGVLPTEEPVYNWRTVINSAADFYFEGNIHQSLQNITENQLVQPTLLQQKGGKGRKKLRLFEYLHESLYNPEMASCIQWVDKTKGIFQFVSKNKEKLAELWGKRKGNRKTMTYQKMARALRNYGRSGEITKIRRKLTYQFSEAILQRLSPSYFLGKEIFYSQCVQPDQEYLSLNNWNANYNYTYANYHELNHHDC
Conditions: protein: recombinant; tags: N-terminal GST; dsDNA, one strand shown. The procedure, abridged: as §1

Assay [14] concerns the target ELF4 (Homo sapiens, UniProt Q99607 1-663). Conditions: protein: recombinant; tags: N-terminal GST; dsDNA, one strand shown. The procedure, abridged:
as §1

Assay [15] has as its target T9, ETV2 (Homo sapiens, UniProt O00321 1-342).
T9 sequence: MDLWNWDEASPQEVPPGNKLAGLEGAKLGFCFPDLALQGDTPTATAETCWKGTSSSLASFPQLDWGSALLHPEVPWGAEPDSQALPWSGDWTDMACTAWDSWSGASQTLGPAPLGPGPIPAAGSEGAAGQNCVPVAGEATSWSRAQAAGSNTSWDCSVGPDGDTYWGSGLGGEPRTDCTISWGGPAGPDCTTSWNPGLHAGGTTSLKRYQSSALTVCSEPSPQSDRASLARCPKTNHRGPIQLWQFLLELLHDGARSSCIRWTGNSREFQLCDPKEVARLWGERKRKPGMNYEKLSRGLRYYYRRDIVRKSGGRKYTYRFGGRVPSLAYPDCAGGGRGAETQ
To be noted: protein: recombinant; tags: N-terminal GST; dsDNA, one strand shown. The procedure, abridged: as §1

Assay [16] concerns the target T10, ELF3 (Homo sapiens, UniProt P78545 1-371).
T10 sequence: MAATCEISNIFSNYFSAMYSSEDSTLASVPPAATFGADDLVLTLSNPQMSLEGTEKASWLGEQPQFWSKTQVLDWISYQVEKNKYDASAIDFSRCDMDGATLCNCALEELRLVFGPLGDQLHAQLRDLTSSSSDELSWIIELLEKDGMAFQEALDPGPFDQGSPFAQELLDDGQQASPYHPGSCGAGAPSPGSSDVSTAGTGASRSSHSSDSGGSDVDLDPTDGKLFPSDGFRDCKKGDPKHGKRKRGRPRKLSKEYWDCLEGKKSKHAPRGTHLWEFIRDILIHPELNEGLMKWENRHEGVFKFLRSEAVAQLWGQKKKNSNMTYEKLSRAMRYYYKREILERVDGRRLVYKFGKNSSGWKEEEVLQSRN
To be noted: protein: recombinant; tags: N-terminal GST; dsDNA, one strand shown. The procedure, abridged: as §1

Assay [17] addresses ETV1 (Homo sapiens, UniProt P50549 1-477). To be noted: protein: recombinant; tags: N-terminal GST; dsDNA, one strand shown. The procedure, abridged:
as §1

ELF1, sequence (P32519 whole entry): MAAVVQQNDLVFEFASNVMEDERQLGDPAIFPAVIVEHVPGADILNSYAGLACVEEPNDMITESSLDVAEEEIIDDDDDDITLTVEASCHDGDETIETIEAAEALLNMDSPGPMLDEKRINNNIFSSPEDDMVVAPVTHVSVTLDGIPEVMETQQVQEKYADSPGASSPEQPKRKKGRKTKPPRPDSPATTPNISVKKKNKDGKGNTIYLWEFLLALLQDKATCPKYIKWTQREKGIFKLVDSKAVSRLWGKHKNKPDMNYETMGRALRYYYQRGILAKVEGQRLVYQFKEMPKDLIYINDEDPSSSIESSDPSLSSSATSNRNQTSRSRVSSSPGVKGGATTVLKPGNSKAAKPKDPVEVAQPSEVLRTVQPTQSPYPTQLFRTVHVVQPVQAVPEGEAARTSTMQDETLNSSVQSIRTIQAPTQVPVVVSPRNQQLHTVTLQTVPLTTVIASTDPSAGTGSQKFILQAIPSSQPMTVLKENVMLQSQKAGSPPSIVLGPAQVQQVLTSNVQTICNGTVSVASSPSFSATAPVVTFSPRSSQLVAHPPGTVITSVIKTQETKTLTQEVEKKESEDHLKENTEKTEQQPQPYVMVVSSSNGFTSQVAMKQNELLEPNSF
ETV1, sequence (P50549 whole entry): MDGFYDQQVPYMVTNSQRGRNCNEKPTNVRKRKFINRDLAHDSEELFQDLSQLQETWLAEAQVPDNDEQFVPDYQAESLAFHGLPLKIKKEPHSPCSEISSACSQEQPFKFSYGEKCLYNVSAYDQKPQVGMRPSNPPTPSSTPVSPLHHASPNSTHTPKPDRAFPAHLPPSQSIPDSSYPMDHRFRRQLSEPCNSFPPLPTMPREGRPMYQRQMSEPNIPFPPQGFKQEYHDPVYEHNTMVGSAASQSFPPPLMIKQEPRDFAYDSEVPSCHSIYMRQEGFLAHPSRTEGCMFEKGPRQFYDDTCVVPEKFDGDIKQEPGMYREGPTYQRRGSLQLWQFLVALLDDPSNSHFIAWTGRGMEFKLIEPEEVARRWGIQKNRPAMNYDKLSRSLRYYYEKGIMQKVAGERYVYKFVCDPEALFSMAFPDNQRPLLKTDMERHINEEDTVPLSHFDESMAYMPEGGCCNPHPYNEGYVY
ETV5, sequence (P41161 whole entry): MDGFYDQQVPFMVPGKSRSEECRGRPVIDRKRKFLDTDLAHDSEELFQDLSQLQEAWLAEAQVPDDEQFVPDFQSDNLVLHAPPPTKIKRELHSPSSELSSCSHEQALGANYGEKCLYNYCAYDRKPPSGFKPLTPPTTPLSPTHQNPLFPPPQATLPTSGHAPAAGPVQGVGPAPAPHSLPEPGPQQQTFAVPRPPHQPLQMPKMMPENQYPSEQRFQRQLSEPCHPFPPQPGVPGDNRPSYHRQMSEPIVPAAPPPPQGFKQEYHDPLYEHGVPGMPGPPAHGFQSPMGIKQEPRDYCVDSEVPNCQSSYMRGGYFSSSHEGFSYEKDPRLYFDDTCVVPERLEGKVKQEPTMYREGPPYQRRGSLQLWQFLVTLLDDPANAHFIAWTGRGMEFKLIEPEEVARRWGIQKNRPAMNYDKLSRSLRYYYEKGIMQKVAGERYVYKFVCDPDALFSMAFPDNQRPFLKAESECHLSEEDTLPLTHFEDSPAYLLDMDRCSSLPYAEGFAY
ELF4, sequence (Q99607 whole entry): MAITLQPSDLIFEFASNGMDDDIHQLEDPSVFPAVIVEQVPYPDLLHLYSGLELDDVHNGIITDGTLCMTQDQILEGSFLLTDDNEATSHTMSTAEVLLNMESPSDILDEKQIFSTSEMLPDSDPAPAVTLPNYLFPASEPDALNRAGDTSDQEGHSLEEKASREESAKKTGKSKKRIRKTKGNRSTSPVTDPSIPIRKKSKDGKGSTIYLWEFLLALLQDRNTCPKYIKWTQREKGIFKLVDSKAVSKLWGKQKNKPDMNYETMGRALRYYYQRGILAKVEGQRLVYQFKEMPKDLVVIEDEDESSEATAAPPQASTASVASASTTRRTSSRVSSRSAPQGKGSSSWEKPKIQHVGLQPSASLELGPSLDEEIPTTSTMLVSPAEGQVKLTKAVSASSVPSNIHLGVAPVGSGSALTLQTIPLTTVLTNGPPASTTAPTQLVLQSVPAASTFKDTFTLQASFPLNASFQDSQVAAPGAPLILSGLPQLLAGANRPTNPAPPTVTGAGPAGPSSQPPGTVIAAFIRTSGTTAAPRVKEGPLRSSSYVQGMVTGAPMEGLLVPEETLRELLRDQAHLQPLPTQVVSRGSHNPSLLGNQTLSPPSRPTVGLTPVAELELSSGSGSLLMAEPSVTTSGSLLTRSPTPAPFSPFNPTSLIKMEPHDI
HSF1, sequence (Q00613 whole entry): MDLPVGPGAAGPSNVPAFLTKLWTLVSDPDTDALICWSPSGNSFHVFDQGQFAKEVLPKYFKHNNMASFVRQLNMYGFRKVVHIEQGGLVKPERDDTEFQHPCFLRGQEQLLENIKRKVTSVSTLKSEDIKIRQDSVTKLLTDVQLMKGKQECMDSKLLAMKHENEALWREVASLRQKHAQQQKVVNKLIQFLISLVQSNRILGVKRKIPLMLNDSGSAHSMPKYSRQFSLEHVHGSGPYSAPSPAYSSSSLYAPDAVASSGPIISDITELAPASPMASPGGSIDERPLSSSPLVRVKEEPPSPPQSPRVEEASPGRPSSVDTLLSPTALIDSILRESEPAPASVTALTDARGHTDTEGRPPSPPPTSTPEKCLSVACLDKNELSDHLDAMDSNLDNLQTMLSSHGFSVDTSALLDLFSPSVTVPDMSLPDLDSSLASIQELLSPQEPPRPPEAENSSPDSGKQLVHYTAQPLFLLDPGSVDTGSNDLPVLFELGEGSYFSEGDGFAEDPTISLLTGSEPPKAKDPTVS
SPIB, sequence (Q01892 whole entry): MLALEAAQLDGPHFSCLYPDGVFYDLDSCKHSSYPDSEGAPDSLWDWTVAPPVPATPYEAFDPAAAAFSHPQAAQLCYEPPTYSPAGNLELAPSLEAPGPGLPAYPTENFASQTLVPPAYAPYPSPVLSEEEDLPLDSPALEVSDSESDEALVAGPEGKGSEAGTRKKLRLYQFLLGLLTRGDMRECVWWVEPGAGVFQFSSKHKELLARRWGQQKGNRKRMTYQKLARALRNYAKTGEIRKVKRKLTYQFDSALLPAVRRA

As to CTATGA, the binding signal was 1.03 fold enrichment (6-mer frequency, TF over GST control) in [1]; 1.13 fold enrichment (6-mer frequency, TF over GST control) in assay [2]; 1.18 fold enrichment (6-mer frequency, TF over GST control) in assay [3]; 1.06 fold enrichment (6-mer frequency, TF over GST control) in assay [4]; 1.16 fold enrichment (6-mer frequency, TF over GST control) in assay [5]; 1.14 fold enrichment (6-mer frequency, TF over GST control) in assay [6]. For the same sequence, the binding signal in [7] is 1.03 fold enrichment (6-mer frequency, TF over GST control); in assay [8], 1.13 fold enrichment (6-mer frequency, TF over GST control); in [9], 1.01 fold enrichment (6-mer frequency, TF over GST control); in assay [10], 1.08 fold enrichment (6-mer frequency, TF over GST control); in [11], 1.07 fold enrichment (6-mer frequency, TF over GST control); in assay [12], 1.04 fold enrichment (6-mer frequency, TF over GST control). Moreover, the binding signal in assay [13] is 1.17 fold enrichment (6-mer frequency, TF over GST control); in assay [14], 1.1 fold enrichment (6-mer frequency, TF over GST control); in assay [15], 1.19 fold enrichment (6-mer frequency, TF over GST control); in assay [16], 1.15 fold enrichment (6-mer frequency, TF over GST control); in [17], 1.02 fold enrichment (6-mer frequency, TF over GST control).
